The values that follow come from PubChem BioAssay AID504373 (National Center for Advancing Translational Sciences (NCATS), 2011).

Records with an inconclusive call do not appear. Activity calls are given as the source filed them.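 The calls were made as follows: active = fewer circulating green fluorescent tagged thrombocytes in treated fish, with no visible harm to the embryos; inconclusive = compound visibly harmful to the embryos; inactive = no drop in circulating tagged thrombocytes.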

A short description of one assay: qHTS Assay for Compounds Blocking the Interaction Between CBF-beta and RUNX1 for the Treatment of Acute Myeloid Leukemia: Zebrafish assay for Hematopoiesis, SAR for Probe. The settings on record: GFP-cd41 zebrafish embryos, microscopy, 5 days, at 25 µM, stronger effect = lower value. From the text: NIH Chemical Genomics Center [NCGC] NIH Molecular Libraries Probe Production centers Network [MLPCN] MLPCN Grant: X01MH083259-01 Assay Submitter (PI): Paul Liu NCGC Assay Overview: Core Binding Factor (CBF) abnormalities are associated with 20-25% of all acute myeloid leukemias (AML), of which 5-10% are further sub classified as acute myelomonocytic leukemia with eosinophilia, also known as M4Eo in the FAB classification scheme. This subtype of leukemia is usually associated with chromosome 16 inversion (p13:q22). Chromosome 16 inversion results in formation of the fusion oncogene CBFB-MYH11, which encodes the fusion protein CBF-beta-SMMHC. […] It has been hypothesized that the interference of CBF-beta and RUNX1 binding could have therapeutic implications for patients with CBF mediated leukemias. We developed a CBF-beta and RUNX1 binding assay in AlphaScreenTM format and optimized it for high throughput screening to search for inhibitors. The goal of this project is to screen MLPCN's compound collection (MLSMR) for identifying the inhibitors of the interaction between CBF-beta and RUNX1 proteins as research probes. If these probes work well in the animal models, the ultimate goal of this project is to development a new drug treatment for this disease. […] These fish contain a genomic modulation where GFP has been fused to cd41, a marker for thrombocytes, and thus circulating thrombocytes can be easily imaged in anesthetized fish.
Assay protocol: GFP-cd41 zebrafish were kindly provided by the Liu lab. Zebrafish embryos were incubated with compound (<0.1% DMSO final) at 48 hours post fertilization, for 5 days. Embryos were manually scored under a microscope with GFP illumination for circulating GFP-tagged thrombocytes. Keywords: MLSMR, MLPCN, NIH Roadmap, qHTS, NCGC, Core binding factor, CBF, CBF-beta, Acute myeloid leukemia
Regarding `CN1C(=O)CN=C(c2ccc[nH]2)c2cc(Cl)ccc21` (tested in a mixture with another compound), the fish with circulating GFP thrombocytes is 29.2% (active).
Take `CCN(CC)CCN1C(=O)CN=C(c2ccc[nH]2)c2cc(Cl)ccc21`: the fish with circulating GFP thrombocytes was 45.8% (active).
The same measure, in the same setting: the result for `CCN(CC)CCN1C(=O)CN=C(c2ccccn2)c2cc(Cl)ccc21` reads 66.7% (active).

The assay is the same for the next values; noted with them: GFP-cd41 zebrafish embryos, microscopy, 5 days, at 50 uM, stronger effect = lower value.
The compound `CN1C(=O)CN=C(c2ccc[nH]2)c2cc(Cl)ccc21` (tested in a mixture with another compound) returned a fish with circulating GFP thrombocytes of 0%.
As for `CCN(CC)CCN1C(=O)CN=C(c2ccc[nH]2)c2cc(Cl)ccc21`, the fish with circulating GFP thrombocytes turned out to be 70.8%.
Same read-out and setting: under `CCN(CC)CCN1C(=O)CN=C(c2ccccn2)c2cc(Cl)ccc21` stands 66.7%.
